Reference: PubChem BioAssay (Tox21)
Inconclusive results are not listed. The source made the active and inactive calls. Unless noted, the call rests on the fitted dose curve; in most records, active means well fitted curve in the direction sought with a large enough effect in the repeat runs; inconclusive means weak or mixed curves; inactive means no such curve, though single readings can be large; an effect the other way counts as inactive or inconclusive.

Assays:
[1] = qHTS assay to identify small molecule agonists of the vitamin D receptor (VDR) signaling pathway - cell viability counter screen (AID 743224); further: series mostly up to about 63 µM; on the % scale 0 is the no-effect control and ±100 the full control effect; nearly all actives have a fitted effect of over 50% in size
Procedure, shortened: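 CellTiter-Glo viability readout on VDR-bla cells, measured after 16 h of compound treatment at 37C in the same wells.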

[2] = qHTS assay to identify small molecule antagonists of the vitamin D receptor (VDR) signaling pathway - cell viability counter screen (AID 743225); further: on the % scale 0 is the no-effect control and ±100 the full control effect; nearly all actives have a fitted effect of over 50% in size
Procedure, shortened: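 Cytotoxicity toward the VDR-bla HEK 293T line was scored by ATP-based CellTiter-Glo luminescence, read in the wells already used for the beta-lactamase readout after 16 h compound treatment under 3 nM 1-alpha,25-dihydroxyvitamin D3 stimulation.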

[3] = qHTS assay to identify small molecule agonists of the NFkB signaling pathway (AID 1159509; active means well fitted curve in the direction sought with a large enough effect in the signal ratio in the repeat runs, not every such curve was filed as active; the % refers to the signal ratio; further: series mostly up to about 61 µM; on the % scale 0 is the no-effect control and ±100 the full control effect)
Procedure, shortened: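 Pathway activation was measured in ME-180 cells stably expressing beta-lactamase under NF-kB response element control. Substrate cleavage was read as the 460/530 nm emission shift after 5 hr compound incubation.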

[4] = qHTS assay to identify small molecule agonists of the NFkB signaling pathway - cell viability counter screen (AID 1159515; calls by dose curve; further: series mostly up to about 61 µM; on the % scale 0 is the no-effect control and ±100 the full control effect; nearly all actives have a fitted effect of over 55% in size)
Procedure, shortened: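 Tox21 library compounds were tested for cytotoxicity against NFkB-bla ME-180 cells during a 5 hr exposure at 37 C. CellTiter-Glo luminescence served as the viability read-out.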

[5] = qHTS assay to identify small molecule agonists of the endoplasmic reticulum stress response signaling pathway (AID 1159516; active means well fitted activation curve with a large enough effect in the signal ratio in the repeat runs, not every such curve was filed as active; the % refers to the signal ratio; further: on the % scale 0 is the no-effect control and ±100 the full control effect)
Procedure, shortened: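 Fluorescence at 460 and 530 nm (405 nm excitation) reports beta-lactamase from an ER stress response element in HeLa cells treated 5 hr at 37 C.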

[6] = qHTS assay to identify small molecule agonists of the endoplasmic reticulum stress response signaling pathway - cell viability counter screen (AID 1159517; calls by dose curve; further: series mostly up to about 61 µM; on the % scale 0 is the no-effect control and ±100 the full control effect; nearly all actives have a fitted effect of over 50% in size)
Procedure, shortened: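 In parallel with the ESRE reporter read, cytotoxicity was scored by CellTiter-Glo luminescence (30 min, room temperature) on HeLa ESRE-bla cells dosed for 5 hr.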

[7] = qHTS assay to identify small molecule antagonists of the retinoid-related orphan receptor gamma (ROR-gamma) signaling pathway - cell viability counter screen (AID 1159520); further: on the % scale 0 is the no-effect control and ±100 the full control effect; nearly all actives have a fitted effect of over 50% in size
Procedure, shortened: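 Tet-on ROR gamma CHO cells were given compounds for 2 hr, then doxycycline hyclate at 1 uM final, and incubated 16 hr at 37 C. Viability was measured as ATP content by CellTiter-Glo luminescence.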

[8] = target: Nuclear receptor ROR-gamma (Homo sapiens) (UniProt P51449); experiment: qHTS assay to identify small molecule antagonists of the retinoid-related orphan receptor gamma (ROR-gamma) signaling pathway (AID 1159521)
Procedure, shortened: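 Readout: ONE-Glo luciferase luminescence, 30 min at room temperature. System: Tet-on RORγ CHO, RORE-LUC. Sequence: compound 2 h, doxycycline 1 uM final, 16 h at 37 C.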

[9] = qHTS assay to identify small molecule agonists of the AP-1 signaling pathway - cell viability counter screen (AID 1159525; calls by dose curve; further: nearly all actives have a fitted effect of over 55% in size)
Procedure, shortened: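 Same-well cytotoxicity counter screen of the Tox21 10K library in ME-180 cells. The readout is ATP-dependent luminescence after 5 h compound treatment. Data are normalised to DMSO and tetra n-octyl ammonium bromide controls.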

[10] = qHTS assay to identify small molecule agonists of the AP-1 signaling pathway (AID 1159526; calls by dose curve; further: on the % scale 0 is the no-effect control and ±100 the full control effect)
[11] = target: Retinoic acid receptor RXR-alpha (Homo sapiens) (UniProt P19793); experiment: qHTS assay to identify small molecule agonists of the RXR signaling pathway (AID 1159527; calls by dose curve; further: on the % scale 0 is the no-effect control and ±100 the full control effect; nearly all actives have a fitted effect of over 35% in size)
Sequence of Retinoic acid receptor RXR-alpha (Homo sapiens) (P19793 whole entry, looked up): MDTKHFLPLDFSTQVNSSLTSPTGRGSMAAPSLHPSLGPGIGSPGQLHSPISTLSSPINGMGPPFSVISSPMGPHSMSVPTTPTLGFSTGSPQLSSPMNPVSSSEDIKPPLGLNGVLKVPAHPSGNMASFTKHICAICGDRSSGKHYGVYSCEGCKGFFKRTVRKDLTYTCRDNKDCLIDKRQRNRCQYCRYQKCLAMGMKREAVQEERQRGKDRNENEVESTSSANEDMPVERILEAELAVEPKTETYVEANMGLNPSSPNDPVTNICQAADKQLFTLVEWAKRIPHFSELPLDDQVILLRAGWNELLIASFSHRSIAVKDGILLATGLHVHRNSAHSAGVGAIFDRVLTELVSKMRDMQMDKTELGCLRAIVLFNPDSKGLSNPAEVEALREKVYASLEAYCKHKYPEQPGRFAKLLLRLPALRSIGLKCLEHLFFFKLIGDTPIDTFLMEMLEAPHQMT
Procedure, shortened: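 Reporter activation is measured as beta-lactamase activity via FRET substrate cleavage (emission 460/530 nm) in HEK 293T cells expressing an RXR-alpha-driven bla construct, following 16 hr compound exposure at 37 C.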

[12] = qHTS assay to identify small molecule antagonists of the retinoid acid receptor (RAR) signaling pathway - cell viability counter screen (AID 1159551); further: on the % scale 0 is the no-effect control and ±100 the full control effect; nearly all actives have a fitted effect of over 35% in size
Procedure, shortened: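 In this counter screen, the RARE-luciferase line C3RL4 was exposed for 6 h at 37 C and 5% CO2 to compounds with retinol at 1 uM final. Cellular ATP, read by luminescence, served as the viability measure.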

[13] = qHTS assay to identify small molecule agonists of the RXR signaling pathway - cell viability counter screen (AID 1159529)
Procedure, shortened: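 Tox21 10K compounds were tested for cytotoxicity against GeneBLAzer RXR-alpha HEK 293T cells grown in 2% charcoal-stripped FBS. Exposure lasted 16 hr at 37 C, 5% CO2; viability read by CellTiter-Glo luminescence.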

[14] = qHTS assay to identify small molecule antagonists of the retinoic acid receptor (RAR) signaling pathway (AID 1159552)
Procedure, shortened: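 Overnight-plated C3RL4 reporter cells get compound, then retinol to 1 uM final; plates sit 6 hr at 37 C, 5% CO2. A luciferase reagent is added and light output recorded after 30 min at room temperature.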

[15] = qHTS assay to identify small molecule agonists of the retinoic acid receptor (RAR) signaling pathway (AID 1159553); further: on the % scale 0 is the no-effect control and ±100 the full control effect
Procedure, shortened: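 In this cell-based screen, 1,000 C3RL4 cells per well were cultured overnight, dosed with test chemicals in DMSO for 6 hr, and assessed for RARE luciferase luminescence.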

[16] = qHTS assay to identify small molecule antagonists of the estrogen related receptor (ERR) signaling pathway - cell viability counter screen (AID 1224818)
Procedure, shortened: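 Viability of ERR cells, CellTiter-Fluor fluorescence; 17.5 h compound exposure at 37 C, DMSO vehicle; 30 min reagent incubation at 37 C/5% CO2.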

[17] = qHTS assay to identify small molecule antagonists of the estrogen related receptor signaling pathway with the pleiotropic PPARgamma coactivator (PGC) cell viability counter screen (AID 1224822)
Procedure, shortened: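 17.5 h compound treatment of PGC/ERR cells at 37 C; readout CellTiter-Fluor fluorescence; run alongside the PGC/ERR antagonist screen to flag cytotoxic compounds.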

Nc1[nH]c(=O)ncc1F
inactive: outcome [1] | outcome [2] | outcome [3] | outcome [4] | outcome [5] | outcome [6] | Potency [7] | Potency [8] | outcome [9] | Potency [10] | Potency [11] | outcome [12]

NCC[C@H](O)C(=O)N[C@@H]1C[C@H](N)[C@@H](O[C@H]2O[C@H](CN)[C@@H](O)[C@H](O)[C@H]2O)[C@H](O)[C@H]1O[C@H]1O[C@H](CO)[C@@H](O)[C@H](N)[C@H]1O
inactive: activity change, negative = cytotoxicity [1] 7.01% [at 0.55 µM] | viability change, negative = cytotoxic [2] 0.0036% [at 0.628 µM] | activation [3] 0.167% [at 0.628 µM] | activity, negative = cytotoxic [4] 8.7% [at 0.628 µM] | activation [5] -0.818% [at 0.628 µM] | activity change, negative = cytotoxicity [6] 6.85% [at 0.628 µM] | activity, negative = cytotoxicity [7] 3.36% [at 0.349 µM] | activity change, negative = inhibition [8] 19% [at 0.35 µM] | viability change, negative = cytotoxic [9] 8.93% [at 0.29 µM] | activation [10] 12.3% [at 0.29 µM] | activation [11] 7.2% [at 0.29 µM] | activity change, negative = cytotoxicity [13] 9.63% [at 0.29 µM]

COc1nc(C)nc(N)n1
inactive: outcome [1] | outcome [2] | outcome [3] | outcome [4] | outcome [5] | outcome [6] | Potency [7] | Potency [8] | outcome [9] | Potency [10] | Potency [11] | Potency [13]

CCO[Si](CCCN=C=O)(OCC)OCC
inactive: outcome [1] | outcome [3] | outcome [4] | outcome [5] | outcome [6] | Potency [7] | Potency [8] | outcome [9] | Potency [10] | Potency [13] | outcome [12] | Potency [14] | Potency [15]

Cc1ccc(Nc2ccc(O)c3c2C(=O)c2ccccc2C3=O)cc1
inactive: outcome [1] | outcome [2] | outcome [3] | outcome [4] | outcome [5] | outcome [6] | Potency [7] | Potency [8] | outcome [9] | Potency [10] | Potency [11] | outcome [12]

CC(C)c1cccc(C(C)C)c1N
inactive: outcome [1] | outcome [2] | outcome [3] | outcome [4] | outcome [5] | outcome [6] | Potency [7] | Potency [8] | outcome [9] | Potency [10] | Potency [11] | outcome [12] | Potency [14] | Potency [15]

CCN(CC)C(=O)c1ccc(O)c(OC)c1
inactive: outcome [1] | outcome [2] | outcome [3] | outcome [4] | outcome [5] | outcome [6] | Potency [7] | Potency [8] | outcome [9] | Potency [10] | Potency [11] | outcome [16] | outcome [17]

Cc1c(C)n(CCN(C)C)c2ccc(C(=O)OCCN(C)C)cc12
inactive: outcome [1] | outcome [2] | outcome [3] | outcome [4] | outcome [5] | outcome [6] | Potency [7] | Potency [8] | outcome [9] | Potency [10] | Potency [11] | outcome [12] | Potency [14] | Potency [15]

CC(=O)N[C@@H](CCC(N)=O)C(=O)O
inactive: outcome [1] | outcome [3] | outcome [4] | outcome [5] | outcome [6] | Potency [7] | Potency [8] | outcome [9] | Potency [10] | Potency [11]
